# High-throughput results from PubChem BioAssay.
# Shown is part of a subset that was picked to be rich in hits.
# mHTT-CaM PPI inh = mutant huntingtin-calmodulin interaction inhibitors – biochemical, AlphaScreen, primary screen. P42858. 190,000 compounds, 3.6% hits. inhibition, % at 15 µM. AID 1671202, 2021. AlphaScreen His-mHTT/GST-CaM binding, luminescence;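 also: 0% = both proteins with DMSO and 100% = one protein alone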
# Target sequence (P42858 whole entry, looked up, stated change not applied): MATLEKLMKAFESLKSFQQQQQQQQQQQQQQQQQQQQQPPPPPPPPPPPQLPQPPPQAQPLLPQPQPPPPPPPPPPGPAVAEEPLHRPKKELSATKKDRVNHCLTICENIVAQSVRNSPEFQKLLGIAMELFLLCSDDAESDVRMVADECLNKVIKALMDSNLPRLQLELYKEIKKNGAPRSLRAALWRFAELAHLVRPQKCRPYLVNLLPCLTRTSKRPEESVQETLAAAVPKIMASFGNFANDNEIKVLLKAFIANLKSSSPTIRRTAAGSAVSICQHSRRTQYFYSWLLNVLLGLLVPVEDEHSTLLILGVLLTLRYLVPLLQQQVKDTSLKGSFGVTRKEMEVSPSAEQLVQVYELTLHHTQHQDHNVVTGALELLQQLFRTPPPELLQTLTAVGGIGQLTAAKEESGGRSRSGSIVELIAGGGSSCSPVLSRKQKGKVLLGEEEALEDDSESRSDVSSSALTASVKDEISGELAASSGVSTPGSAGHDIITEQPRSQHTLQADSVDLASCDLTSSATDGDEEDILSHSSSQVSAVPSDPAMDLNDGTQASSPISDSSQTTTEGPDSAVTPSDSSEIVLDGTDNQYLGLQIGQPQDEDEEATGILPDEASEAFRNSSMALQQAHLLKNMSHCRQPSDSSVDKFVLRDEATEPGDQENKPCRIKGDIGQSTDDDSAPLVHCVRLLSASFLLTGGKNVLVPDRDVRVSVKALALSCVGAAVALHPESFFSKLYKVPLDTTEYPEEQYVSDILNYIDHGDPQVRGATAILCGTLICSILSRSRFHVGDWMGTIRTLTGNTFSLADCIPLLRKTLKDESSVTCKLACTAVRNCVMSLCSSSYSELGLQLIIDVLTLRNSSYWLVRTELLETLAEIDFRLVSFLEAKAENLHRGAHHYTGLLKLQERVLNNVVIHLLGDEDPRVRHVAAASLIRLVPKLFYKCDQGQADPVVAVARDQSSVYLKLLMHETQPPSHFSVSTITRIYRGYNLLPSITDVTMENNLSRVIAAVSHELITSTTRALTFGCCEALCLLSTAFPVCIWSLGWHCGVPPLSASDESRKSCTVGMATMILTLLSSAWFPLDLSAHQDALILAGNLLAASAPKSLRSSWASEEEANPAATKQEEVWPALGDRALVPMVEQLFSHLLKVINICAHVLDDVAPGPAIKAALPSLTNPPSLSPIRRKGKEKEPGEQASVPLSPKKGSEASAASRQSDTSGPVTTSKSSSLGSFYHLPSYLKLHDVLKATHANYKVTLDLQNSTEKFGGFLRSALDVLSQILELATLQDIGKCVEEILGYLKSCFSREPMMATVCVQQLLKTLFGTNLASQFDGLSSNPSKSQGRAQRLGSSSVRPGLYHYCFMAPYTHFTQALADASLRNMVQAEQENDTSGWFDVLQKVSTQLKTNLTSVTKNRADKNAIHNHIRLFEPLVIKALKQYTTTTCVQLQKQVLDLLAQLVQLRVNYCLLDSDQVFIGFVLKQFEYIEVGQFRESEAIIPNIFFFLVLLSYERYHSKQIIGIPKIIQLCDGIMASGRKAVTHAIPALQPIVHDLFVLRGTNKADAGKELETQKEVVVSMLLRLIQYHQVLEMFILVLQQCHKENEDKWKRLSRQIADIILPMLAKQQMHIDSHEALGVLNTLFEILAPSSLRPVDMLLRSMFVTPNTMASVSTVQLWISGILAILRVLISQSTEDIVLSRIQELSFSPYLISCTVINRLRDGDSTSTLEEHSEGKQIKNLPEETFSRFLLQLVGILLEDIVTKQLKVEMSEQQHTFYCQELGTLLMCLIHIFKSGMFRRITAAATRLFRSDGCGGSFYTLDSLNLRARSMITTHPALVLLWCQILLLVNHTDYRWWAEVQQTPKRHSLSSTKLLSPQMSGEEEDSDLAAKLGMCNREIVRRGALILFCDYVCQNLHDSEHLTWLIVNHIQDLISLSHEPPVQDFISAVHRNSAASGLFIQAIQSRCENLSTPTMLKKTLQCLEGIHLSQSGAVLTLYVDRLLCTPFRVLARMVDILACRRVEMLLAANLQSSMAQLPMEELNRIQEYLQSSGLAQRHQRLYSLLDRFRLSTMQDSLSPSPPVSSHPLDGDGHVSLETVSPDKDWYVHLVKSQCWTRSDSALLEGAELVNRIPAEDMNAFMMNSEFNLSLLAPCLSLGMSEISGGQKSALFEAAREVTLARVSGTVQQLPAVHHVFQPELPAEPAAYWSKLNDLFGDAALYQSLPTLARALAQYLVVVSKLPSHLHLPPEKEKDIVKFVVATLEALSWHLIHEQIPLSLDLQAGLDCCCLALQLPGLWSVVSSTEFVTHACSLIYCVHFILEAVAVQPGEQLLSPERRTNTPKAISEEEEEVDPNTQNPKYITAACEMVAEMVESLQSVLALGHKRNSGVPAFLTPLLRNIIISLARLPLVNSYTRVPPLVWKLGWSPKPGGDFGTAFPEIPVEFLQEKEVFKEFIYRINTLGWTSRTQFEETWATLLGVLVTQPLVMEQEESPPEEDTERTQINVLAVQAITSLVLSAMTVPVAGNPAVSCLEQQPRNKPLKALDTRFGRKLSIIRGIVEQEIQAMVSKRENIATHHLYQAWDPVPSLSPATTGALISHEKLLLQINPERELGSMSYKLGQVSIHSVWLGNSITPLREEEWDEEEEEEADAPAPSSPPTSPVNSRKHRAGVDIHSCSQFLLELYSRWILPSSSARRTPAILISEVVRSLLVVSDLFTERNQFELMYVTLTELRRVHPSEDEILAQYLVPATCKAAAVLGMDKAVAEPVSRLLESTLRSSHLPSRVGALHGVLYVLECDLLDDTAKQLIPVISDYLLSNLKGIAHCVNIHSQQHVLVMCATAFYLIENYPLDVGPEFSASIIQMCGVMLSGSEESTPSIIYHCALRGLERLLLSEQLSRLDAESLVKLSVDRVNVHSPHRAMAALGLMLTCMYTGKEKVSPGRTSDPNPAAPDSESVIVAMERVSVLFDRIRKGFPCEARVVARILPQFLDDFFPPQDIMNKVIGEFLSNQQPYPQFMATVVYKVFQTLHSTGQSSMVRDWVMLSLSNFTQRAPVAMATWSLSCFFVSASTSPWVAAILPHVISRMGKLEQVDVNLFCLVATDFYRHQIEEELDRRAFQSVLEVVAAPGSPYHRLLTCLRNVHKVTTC
# Pf apPOL inh = Pf-apPOL inhibitors, biochemical, fluorescence | Plasmodium falciparum apicoplast DNA polymerase (apPOL) | Recombinant Pf-apPOL, molecular beacon fluorescence, 1.5 h | inhibition, % at 10 µM | 210,000 compounds, 0.25% hits
# An asterisk follows results filed as active; . = not tested or not shown. Rule as the data show it: active = inhibition above about 50%; inactive = the rest.
SMILES,mHTT-CaM PPI inh,Pf apPOL inh
O=C1N(c2ccc(F)cc2)c2ncccc2S(=O)(=O)N1Cc1ccccc1,1,0
N#Cc1ccc(NS(=O)(=O)c2cc(Cl)sc2Cl)cc1,.,5
O=[N+]([O-])c1cc(Cc2ccccc2)ccc1O,26,7
CCS(CC)=NS(=O)(=O)c1ccc([N+](=O)[O-])cc1,.,-6
O=C1C(Nc2cccc(I)c2)=C(N2CCCCC2)C(=O)c2ccccc21,92*,24
COC(=O)c1cccc(NC(=O)N2CC3CCCN3c3ccccc32)c1 (stereo not drawn),69*,-2
Cc1ccc(NC(=O)C2CCN(c3cc(Br)ccc3C)C2=O)cc1C (stereo not drawn),74*,4
COc1ccc(Cl)cc1NC(=O)N1CC2CCCN2c2ccccc21 (stereo not drawn),74*,-3
Cc1ccc(-n2nc3c(c2NC(=O)/C=C/c2ccccc2)CSC3)cc1,45,9
CCc1nnc2ccc(-c3noc(-c4ccc(Cl)cc4)n3)cn12,-10,-3
O=C1S/C(=C\c2ccc(O)c(O)c2)C(=O)N1c1ccc(Cl)cc1,88*,-6
O=C(Oc1cccc2cccnc12)c1c(F)cccc1F,.,3
COc1ccc(N=C2SC(C(=O)N3CCN(c4ccc(F)cc4)CC3)CC(=O)N2C)cc1 (stereo not drawn),51*,-8
COCCn1cc2c3c(cccc31)CN(C(=O)Cc1ccccc1Cl)CC2,71*,-1
Cn1c(C(=O)NCCN2CCCCC2)cc2c1CCN(Cc1ccc(F)cc1)C2,47,2
CCOc1ccccc1NC(=O)c1c(NCc2cccc(OC)c2OC)sc2c1CCC2,32,-17
COC1N(c2ccccc2)N=C(c2ccccc2)N1c1ccccc1 (stereo not drawn),13,.
COc1cc(C(CCN2CCCC2)c2c(OC)cc(OC)c3c(-c4ccccc4)cc(=O)oc23)cc(OC)c1OC (stereo not drawn),58*,-20
O=C1Nc2ccc(Br)cc2/C1=C/c1cccc(Cl)c1,40,3
COc1ccc(C(=O)/C=C2/NC(=O)CS2)cc1,-7,77*
CN1CCc2cc(C(CNC(=O)Cc3cccc4ccccc34)N3CCOCC3)ccc21 (stereo not drawn),61*,-38
COc1ccc(CN2CC(C(=O)NCCCN3CCCC3)CC2=O)cc1 (stereo not drawn),-4,5
Cc1cc(C(=O)Nc2ccc(-c3cnco3)cc2)nn1C,.,-10
Clc1nc(NCCN2CCOCC2)nc(Nc2ccc(I)cc2)n1,4,-1
O=C(NC(=O)c1ccccc1)Nc1cccc(F)c1,-1,4
SMILES,mHTT-CaM PPI inh,Pf apPOL inh
O=C(CC1CCCCC1)N1CCN(c2nnc3c(Cl)cccn23)CC1,60*,-10
CCn1c(N2CCC(C(=O)Nc3ccc(OC)c(OC)c3)CC2)cc(=O)n(C)c1=O,62*,-1
O=C(C=Cc1ccc2ccccc2n1)c1cccc(O)c1,7,-16
Cc1ccc(C(=O)Nc2c3c(nn2-c2ccccc2C)CSC3)cc1C,62*,-4
Cc1cc(NN=Cc2ccco2)c([N+](=O)[O-])cc1[N+](=O)[O-],.,12
Cc1cccc(CNC(=O)c2nn(C)c3c2CN(C(=O)Cc2ccccc2)CC3)c1,63*,11
O=C(O)c1ccc(N2C(=O)C3C4c5ccccc5C(CO)(c5ccccc54)C3C2=O)cc1 (stereo not drawn),-3,-6
Cc1ccc(-c2cc(C(=O)N3CCN(c4ccccn4)CC3)c(C)[nH]2)cc1,77*,-2
CCCNC(C)c1nc2ccccc2c(=O)n1CC (stereo not drawn),-4,-3
COc1ccc(NC(=O)c2c(NC(=O)c3cccnc3)sc3c2CCC3)cc1,0,2
Cc1ccc2nc(C(=O)NCCN3CCCCCC3)cn2c1,50*,34
Cc1cccc(C(=O)NCC2CCN(c3cc(-c4cccnc4)[nH]n3)CC2)c1,16,2
CN(C)c1ccc(/C=C/C=C2/SC(=N)NC2=O)cc1,62*,2
O=C(CCCOc1ccccc1)N1CCN(Cc2ccccc2)CC1,8,-1
CCOC(=O)N1CCC2(CC1)N=C(c1ccc(OCC)cc1)CC(c1ccccc1O)N2 (stereo not drawn),21,2
COc1cccc(Nc2cc(C(=O)N3CCSCC3)nc3ccc(C)cc23)c1,7,-1
CCc1ccc2c(c1)C1(NN=C(c3ccccc3O)S1)C(=O)N2 (stereo not drawn),100*,-2
NC(=O)c1cc(N2C(=O)CCC2=O)ccc1Cl,-7,2
Cc1oc(C2CCC2)nc1C(=O)NCc1cc(F)ccc1F,-21,5
Cc1csc2c(=O)n(Cc3ccccc3)cnc12,0,-3
CS(=O)(=O)NC1CC2CC1N(C(=O)CCc1ccccc1)C2 (stereo not drawn),0,-3
COCc1cc(=O)[nH]c(Nc2nc3ccccc3s2)n1,3,1
Cc1ccc(S(=O)(=O)N2CCC(n3cnc4ccccc4c3=O)CC2)cc1Cl,-8,1
COc1ccc(CNc2ccc(F)c(Cl)c2)cc1C,-17,-4
Cc1ccc(-n2nc(C)c3sc(N4CCCN(C(=O)c5ccsc5)CC4)nc32)cc1,18,-5
SMILES,mHTT-CaM PPI inh,Pf apPOL inh
Cc1ccc(N2CC(C(=O)NCc3ccccn3)CC2=O)cc1 (stereo not drawn),100*,-19
Oc1ccc(Br)cc1C=NCC1CCCO1 (stereo not drawn),7,-2
CCOc1ccc2c(C)nc(N=C(N)NC(=O)CC)nc2c1,-5,-1
O=C(NCc1ccc(Cl)cc1)c1ccc(N2CC3CC(C2)c2cccc(=O)n2C3)c([N+](=O)[O-])c1 (stereo not drawn),59*,-8
COc1cc2c(cc1OC)C(COc1ccc3c(C)cc(=O)oc3c1)N(C(=S)NCc1ccccc1)CC2 (stereo not drawn),4,-4
O=C1Nc2ccc(Cl)cc2/C1=C/c1ccccc1,65*,0
CNc1nccc(N2CCC(CC(=O)NCc3ccc(OC)c(OC)c3)CC2)n1,17,-2
CCOc1ccc(CNC(=O)c2cc(-c3cccs3)nc3ccccc23)cc1OC,-1,1
COc1cc(OC)c2c(c1C(CCN1CCCC(C)C1)c1ccc(N(C)C)cc1)OC(=O)CC2c1ccc(N(C)C)cc1 (stereo not drawn),100*,-4
COc1ccc(NC(=O)C2CCN(c3cc(=O)n(C)c(=O)n3C)CC2)c(OC)c1,44,5
Cc1cc(C(=O)N2CC(C(=O)NCc3ccc(S(N)(=O)=O)cc3)C2)no1,-12,0
CC(C)CN(C)C(=O)c1cc(N2CCOCC2)nc2ccccc12,0,-1
Cc1cc(C(=O)Nc2cc(-c3ccccc3)nn2C)no1,.,-11
Cc1ccc(OCC(=O)c2ccc(F)cc2)cc1C,-20,-11
CCOc1ccc(N2COc3ccc(Br)cc3C2)cc1,84*,-1
CC(C)(C)c1ccc(C(=O)N2CCC(=O)N([C@H](COCc3ccc(Cl)cc3)Cc3ccccc3)CC2)cc1,48,-1
Cc1nn2c(=O)/c(=C/c3ccc(C(C)C)cc3)sc2nc1=O,0,-11
